From PubChem BioAssay (NCI)
The panel holds about 83,000 compounds, 20% with a hit somewhere; the sample as a whole holds those more often.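 How to read the values: 0–100, growth inhibition (40 = 60% inhibited); 0, no net growth; -100 to 0, cell death (-40 = 40% of starting cells died; -100 = all dead).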 The source made the active and inactive calls. How the source made its calls: active means growth percent below 10; inactive means the rest.

Columns and labels:
Test in all cases: NCI-60 one-dose screen, 48 h (100 = growth as untreated, 0 = no growth, -100 = all killed)
Conditions in all cases: 10 µM
NCI-H23 lung = system: NCI-H23 lung
NCI-H226 lung = system: NCI-H226 lung
NCI-H322M lung = system: NCI-H322M lung
HOP-62 NSCLC = system: HOP-62 NSCLC
NCI-H522 lung = system: NCI-H522 lung
A549/ATCC NSCLC = system: A549/ATCC NSCLC
786-0 renal = system: 786-0 renal
COLO 205 colon = system: COLO 205 colon
DU-145 prostate = system: DU-145 prostate
K-562 leukemia = system: K-562 leukemia
MDA-MB-231 breast = system: MDA-MB-231 breast
RXF 393 renal = system: RXF 393 renal
SF-268 CNS = system: SF-268 CNS
SF-295 CNS = system: SF-295 CNS
SF-539 CNS = system: SF-539 CNS
UACC-257 melanoma = system: UACC-257 melanoma
M14 melanoma = system: M14 melanoma
HCT-15 colon = system: HCT-15 colon
MALME-3M melanoma = system: MALME-3M melanoma

Measured: growth

CCCCCCCCCCCCCCCCN(C(C)c1ccccc1)S(=O)(=O)c1ccc(OC)c(N)c1 (centres undefined)
inactive: NCI-H23 lung 93.7% | NCI-H226 lung 108% | NCI-H322M lung 128% | HOP-62 NSCLC 117% | NCI-H522 lung 90.5% | A549/ATCC NSCLC 107% | 786-0 renal 124% | COLO 205 colon 123% | DU-145 prostate 116% | K-562 leukemia 89.9% | MDA-MB-231 breast 122% | RXF 393 renal 131% | SF-268 CNS 108% | SF-295 CNS 116% | SF-539 CNS 116% | UACC-257 melanoma 108% | M14 melanoma 115% | HCT-15 colon 115%

COc1ccc(-c2nn(-c3cccc(NC(=O)Nc4cc(C(F)(F)F)cc(C(F)(F)F)c4)c3)cc2-c2ccncc2)cc1Cl
inactive: NCI-H226 lung 24.2% | DU-145 prostate 17.6% | HCT-15 colon 12.1%
active: NCI-H23 lung 5.1% | NCI-H322M lung 4.66% | HOP-62 NSCLC 3.91% | NCI-H522 lung -30% | 786-0 renal -12.8% | COLO 205 colon -88.9% | K-562 leukemia 7.03% | MALME-3M melanoma -19.9% | MDA-MB-231 breast -63% | RXF 393 renal -12.6% | SF-268 CNS 9.51% | SF-295 CNS -1.97% | SF-539 CNS -42.9% | UACC-257 melanoma -31% | M14 melanoma -34.1%

COc1cc(CNc2ccccc2C(=O)N2CCN(C(=O)c3cc(-c4cc(OC)c(OC)c(OC)c4)n4nc(-c5ccccc5)cc4n3)CC2)cc(OC)c1OC
active: SF-295 CNS 0.214%
inactive: NCI-H23 lung 61.7% | NCI-H226 lung 76.5% | NCI-H322M lung 43.7% | HOP-62 NSCLC 53.9% | A549/ATCC NSCLC 37.8% | 786-0 renal 50.8% | COLO 205 colon 46.8% | DU-145 prostate 67.7% | K-562 leukemia 22.8% | MDA-MB-231 breast 67.8% | RXF 393 renal 35.5% | SF-268 CNS 65% | SF-539 CNS 49.4% | UACC-257 melanoma 37.5% | M14 melanoma 33% | HCT-15 colon 42.8%

COC(=O)C(=C\c1ccc2c(c1)OCO2)/C(=C/c1ccc2c(c1)OCO2)C(=O)OC
inactive: NCI-H23 lung 92.4% | NCI-H226 lung 97.8% | NCI-H322M lung 96.9% | HOP-62 NSCLC 102% | NCI-H522 lung 86% | A549/ATCC NSCLC 101% | 786-0 renal 98.1% | COLO 205 colon 102% | DU-145 prostate 103% | K-562 leukemia 108% | MALME-3M melanoma 101% | MDA-MB-231 breast 107% | SF-268 CNS 96% | SF-295 CNS 95.3% | SF-539 CNS 96.1% | UACC-257 melanoma 108% | M14 melanoma 99.4% | HCT-15 colon 97.8%

NC1=NC(=O)C(c2ccccc2)(c2ccccc2)S1
inactive: NCI-H23 lung 106% | NCI-H226 lung 103% | NCI-H322M lung 111% | HOP-62 NSCLC 98.1% | A549/ATCC NSCLC 104% | 786-0 renal 102% | COLO 205 colon 117% | DU-145 prostate 114% | K-562 leukemia 90.8% | MDA-MB-231 breast 104% | RXF 393 renal 109% | SF-268 CNS 113% | SF-295 CNS 112% | SF-539 CNS 111% | UACC-257 melanoma 110% | M14 melanoma 107% | HCT-15 colon 101%

CN1CCCNc2c(c(=O)c2=O)NCCCN(C)CCCNc2c(c(=O)c2=O)NCCCN(C)CCCNc2c(c(=O)c2=O)NCCCN(C)CCCNc2c(c(=O)c2=O)NCCCN(C)CCCNc2c(c(=O)c2=O)NCCCN(C)CCCNc2c(c(=O)c2=O)NCCCN(C)CCCNc2c(c(=O)c2=O)NCCC1
active: DU-145 prostate -30.2% | SF-268 CNS -16.5% | SF-539 CNS 6.63%
inactive: NCI-H23 lung 46.8% | NCI-H226 lung 74.6% | NCI-H322M lung 44.8% | HOP-62 NSCLC 49.1% | NCI-H522 lung 56.1% | A549/ATCC NSCLC 37.1% | 786-0 renal 54.3% | COLO 205 colon 13.9% | MDA-MB-231 breast 46.5% | SF-295 CNS 65.9% | UACC-257 melanoma 21.2% | M14 melanoma 61.1% | HCT-15 colon 62.4%
